Source: PubChem BioAssay (National Center for Advancing Translational Sciences (NCATS))
ELG1 genotox – inducers of genotoxicity in HEK293T ELG1-luciferase cells. HEK293T ELG1-luciferase reporter, luminescence, 16 h. Potency, µM (highest dose often 46 µM), usual class: activators. 330,000 tested, 1.3% active. AID 504466; also: nearly all actives have a fitted effect of over 60% in size
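Reporter readout depends on ELG1 protein level, which increases with genetic stress. After 16 hr compound exposure at 37 °C, luciferase activity was quantified using ONE-Glo.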
NPC1 prom act – activates the NPC1 promoter; Huh7 NPC1 promoter luciferase reporter, 24 h; 320,000 tested, 2.4% active; Potency, µM (series often up to 9.22 µM), most hits filed as activators; AID 485313; also: nearly all actives have a fitted effect of over 60% in size
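Compounds in DMSO were transferred onto Huh7 NPC1-luciferase reporter cells pre-incubated 2 h; after 24 h at 37 °C, Amplite reagent was dispensed and luminescence recorded 10 min later.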
Rab9 prom act – activators of Rab9 promoter | Huh7 Rab9 promoter-luciferase reporter, luminescence, 24 h | Potency, µM (top dose mostly 9.22 µM), actives largely listed as activators | AID 485297 | 320,000 tested, 2.8% active; also: nearly all actives have a fitted effect of over 60% in size
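Promoter activation is measured as luciferase luminescence in Huh7 cells stably transfected with a Rab9 promoter–luciferase construct, following 24 h compound exposure at 37 °C and 10 min reagent incubation at ambient temperature.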
SMN2 splice up – enhancers of SMN2 splice variant expression; HEK293 SMN2-luciferase splicing reporter, luminescence, 30-36 h; 210,000 tested, 2.8% active; AID 1458; Potency, µM (series often up to 46.1 µM), actives largely listed as activators; also: nearly all actives have a fitted effect of over 55% in size
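qHTS luciferase splicing reporter: luminescence rises when SMN2 exon 7 is included in transfected HEK293 cells. Compound exposure lasted 30-36 h at 37C, with 4.5 mM final sodium butyrate as control, followed by a ONE-Glo read.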
FLuc modulator – inhibits or activates purified firefly luciferase, miR-21 counter-screen; P08659; purified FLuc, Km substrates, luminescence inhibition; Potency, µM (highest dose often 57.5 µM), usual class: inhibitors; 360,000 tested, 6.9% active; also: nearly all actives have a fitted effect of over 55% in size
Target sequence (P08659 whole entry, looked up): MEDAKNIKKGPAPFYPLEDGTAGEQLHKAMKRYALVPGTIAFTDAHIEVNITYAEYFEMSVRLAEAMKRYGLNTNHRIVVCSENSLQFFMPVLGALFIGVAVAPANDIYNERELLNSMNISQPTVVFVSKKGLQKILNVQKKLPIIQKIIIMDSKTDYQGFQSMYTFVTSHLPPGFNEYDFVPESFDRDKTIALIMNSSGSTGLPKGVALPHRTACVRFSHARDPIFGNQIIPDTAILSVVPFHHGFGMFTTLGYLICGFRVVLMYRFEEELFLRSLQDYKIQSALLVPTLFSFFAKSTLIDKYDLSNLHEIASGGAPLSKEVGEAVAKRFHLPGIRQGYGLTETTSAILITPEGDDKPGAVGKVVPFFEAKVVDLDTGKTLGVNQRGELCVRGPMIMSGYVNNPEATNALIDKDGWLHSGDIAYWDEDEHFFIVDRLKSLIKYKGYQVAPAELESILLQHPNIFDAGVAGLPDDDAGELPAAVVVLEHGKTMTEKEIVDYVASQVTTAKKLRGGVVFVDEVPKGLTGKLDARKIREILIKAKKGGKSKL
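Biochemical qHTS of compounds, final roughly 60 µM downward over six points, against 10 nM purified firefly luciferase using Km concentrations of substrates (10 uM D-luciferin, 10 uM ATP) in Tris acetate pH 7.5 buffer; luminescence output.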
Hits are given with their value; [ ] = remark or other dose. The list is not random: actives were taken first. Their share in the collection is about 7.5%. Calls follow the shape of the dose curve; as a rule, active = well fitted curve in the direction sought with a large enough effect; inconclusive = small, poorly fitted or top-dose-only effect, or another doubt; inactive = no such curve, though single readings can be large; an effect the other way counts as inactive or inconclusive.

How did O=C(CSc1nc2ccccc2[nH]1)NCc1ccccc1 do in these assays?
ELG1 genotox: inactive; NPC1 prom act: inactive; Rab9 prom act: inactive; FLuc modulator: inactive

How did COc1ccc(OCc2cc(C(=O)NC(C)Cc3cccnc3)no2)c(Cl)c1 (centres undefined) do in these assays?
ELG1 genotox: inactive; NPC1 prom act: inactive; Rab9 prom act: inactive; FLuc modulator: 13.5µM

How did COc1cccc(Oc2nnnn2-c2ccccc2)c1 do in these assays?
ELG1 genotox: inconclusive; NPC1 prom act: inconclusive; Rab9 prom act: 4µM; FLuc modulator: 17µM

How did CCOc1ccc(NC(=O)c2sc3ccccc3c2Cl)cc1 do in these assays?
SMN2 splice up: inactive; FLuc modulator: inactive

How did COc1ccccc1C(C)NCC(=O)NC(=O)NCc1ccco1 (centres undefined) do in these assays?
ELG1 genotox: inactive; NPC1 prom act: inactive; Rab9 prom act: inactive; FLuc modulator: inactive

Results for Cc1nn2c(-c3ccc(Cl)cc3)ccnc2c1-c1ccccc1 ?
ELG1 genotox: inactive; NPC1 prom act: inconclusive; Rab9 prom act: inactive; SMN2 splice up: inactive; FLuc modulator: 8.5µM

Results for N#CCC(=O)N/N=C/c1c(-c2ccccc2)n(-c2ccccc2)c2ccccc12 ?
ELG1 genotox: inactive; NPC1 prom act: inactive; Rab9 prom act: inactive; FLuc modulator: inactive

Results for O=C(Nc1cccnc1)c1sc(Nc2ccccc2)nc1-c1ccccc1 ?
ELG1 genotox: inactive; NPC1 prom act: inactive; Rab9 prom act: inactive; SMN2 splice up: inactive; FLuc modulator: inconclusive

How did CC(=O)c1sc(NCc2ccc(C)cc2)nc1C do in these assays?
ELG1 genotox: 23µM; NPC1 prom act: 3.2µM; Rab9 prom act: 2.8µM; FLuc modulator: 15µM

How did CC1=C(C(=O)Nc2cccc(C)c2C)C2(CCCCC2)OC1=O do in these assays?
SMN2 splice up: inactive; FLuc modulator: inactive

How did O=C(CSc1ncccn1)Nc1ccc2c(c1)CCC2 do in these assays?
ELG1 genotox: inactive; NPC1 prom act: inactive; Rab9 prom act: inactive; FLuc modulator: 21.3µM

What do the screens show for `CCOC(=O)Cc1c(C)nc(SC)[nH]c1=O`?
ELG1 genotox: inactive; NPC1 prom act: inactive; Rab9 prom act: inactive; SMN2 splice up: inactive; FLuc modulator: inactive

Results for CC(=O)c1cccc(NC(=O)Nc2ccc3c(c2)N(C)C(=O)CS3)c1 ?
ELG1 genotox: inactive; NPC1 prom act: inactive; Rab9 prom act: inactive; SMN2 splice up: inactive; FLuc modulator: 15µM

How did Cn1cccc1C(=O)C(=O)Nc1cc(Cl)cc(Cl)c1 do in these assays?
ELG1 genotox: inactive; NPC1 prom act: inconclusive; Rab9 prom act: inconclusive; SMN2 splice up: inactive; FLuc modulator: inconclusive

Results for CN(c1ccccc1)S(=O)(=O)c1cccc(NC(=O)CC(C)(C)C)c1 ?
ELG1 genotox: inactive; NPC1 prom act: inactive; Rab9 prom act: inactive; SMN2 splice up: inactive; FLuc modulator: inactive

How did CCc1nnc2c(NCc3cccc(OC)c3)nc3ccccc3n12 do in these assays?
SMN2 splice up: inactive; FLuc modulator: inactive

What do the screens show for `O=C(Nc1ccc(Cl)c(Cl)c1)Nc1ccc([N+](=O)[O-])cn1`?
ELG1 genotox: inactive; NPC1 prom act: inactive; Rab9 prom act: inactive; FLuc modulator: inactive

How did Cn1c(=O)c(=O)n(C)c2cc(N3CCCC3)c(NC(=O)c3ccc(C(C)(C)C)cc3)cc21 do in these assays?
SMN2 splice up: inactive; FLuc modulator: inactive

What do the screens show for `CCN(C(=O)Cc1cccs1)c1nnc(-c2cc(OC)c(OC)c(OC)c2)s1`?
ELG1 genotox: inconclusive; NPC1 prom act: inactive; Rab9 prom act: inactive; SMN2 splice up: 25.1µM; FLuc modulator: inactive

Results for COc1ccc(S(=O)(=O)Nc2cc(S(=O)(=O)c3ccccc3)c(O)c(C)c2C)cc1 ?
SMN2 splice up: inactive; FLuc modulator: inconclusive

How did O=C(Nc1ccc(-c2nc3ccccc3s2)c(OC(=O)c2ccccc2)c1)c1ccccc1 do in these assays?
ELG1 genotox: inconclusive; NPC1 prom act: 1.6µM; Rab9 prom act: 1.4µM; SMN2 splice up: 2.8µM; FLuc modulator: inconclusive

Results for COCCNC(=O)Cc1c(C)c2c(cc(C)c3c(C(C)(C)C)coc32)oc1=O ?
ELG1 genotox: inactive; NPC1 prom act: inactive; Rab9 prom act: inactive; FLuc modulator: 2.7µM

What do the screens show for `O=C(O)c1cc(-c2ccc3ccccc3c2)nc2ccc(F)cc12`?
ELG1 genotox: inactive; NPC1 prom act: inactive; Rab9 prom act: inactive[1.84 µM]; FLuc modulator: 2.7µM

Results for Cc1ccc(NC(=O)Nc2nnc(-c3ccccc3)o2)cc1 ?
ELG1 genotox: inactive; NPC1 prom act: inactive; Rab9 prom act: inconclusive; SMN2 splice up: inactive; FLuc modulator: inconclusive

How did Cc1ccc(Cc2cnc(NC(=O)c3cccs3)s2)cc1 do in these assays?
ELG1 genotox: inactive; NPC1 prom act: 2.8µM; Rab9 prom act: inconclusive; SMN2 splice up: 14µM; FLuc modulator: 2.7µM

What do the screens show for `COc1ccc(Oc2nccc(-c3ccc(F)cc3)c2C#N)cc1`?
ELG1 genotox: inactive; NPC1 prom act: inactive; Rab9 prom act: inactive; SMN2 splice up: inactive; FLuc modulator: inactive

What do the screens show for `CCc1ccc(-c2nc(NC(=S)NC(=O)c3cccs3)sc2C)cc1`?
ELG1 genotox: inactive; NPC1 prom act: inactive; Rab9 prom act: inactive; SMN2 splice up: inactive; FLuc modulator: inactive

How did COC(=O)[C@@]1(Cc2ccccc2)[C@H]2C(=O)N(C)C(=O)[C@H]2[C@H]2CN=C(SCc3ccc(Cl)cc3)N21 do in these assays?
ELG1 genotox: inactive

How did C[C@H](Cc1ccccc1)Nc1ncnc2c1ncn2[C@@H]1O[C@H](CO)[C@H](O)[C@H]1O do in these assays?
SMN2 splice up: inactive

Results for COC(=O)c1ccc(/C=C/C(=O)c2cccc(OC)c2)cc1 ?
ELG1 genotox: inconclusive; NPC1 prom act: inconclusive; Rab9 prom act: inconclusive; SMN2 splice up: inactive; FLuc modulator: 9.5µM

Results for Cc1ccc(NC(=O)c2cc(-c3cccs3)on2)cc1 ?
ELG1 genotox: 11.2µM; NPC1 prom act: inactive; Rab9 prom act: inactive; SMN2 splice up: inactive; FLuc modulator: 2.39µM

What do the screens show for `Clc1ccc(-n2nnc(-c3cccnc3Cl)n2)cn1`?
ELG1 genotox: inconclusive; NPC1 prom act: inconclusive; Rab9 prom act: inconclusive; FLuc modulator: 13µM

How did Cc1ccc(S(=O)(=O)N2CCCCC2)cc1NC(=O)c1ccc2ccccc2n1 do in these assays?
ELG1 genotox: inactive; NPC1 prom act: inactive; Rab9 prom act: inactive; SMN2 splice up: inactive; FLuc modulator: 27µM

How did O=C(/C=C/c1ccco1)Nc1ccc(CN2CCOCC2)cc1 do in these assays?
ELG1 genotox: inconclusive; NPC1 prom act: 1.41µM; Rab9 prom act: 2.82µM; FLuc modulator: 6.01µM

How did Nc1c(C(=O)N2CCOCC2)sc2nc3c(cc12)CCC3 do in these assays?
ELG1 genotox: 2.91µM; NPC1 prom act: 1.26µM; Rab9 prom act: 0.891µM; SMN2 splice up: 11.2µM; FLuc modulator: 7.57µM

How did O=C(Nc1cccc(O)c1)c1ccc(NC(=O)C2CCCO2)cc1 (centres undefined) do in these assays?
ELG1 genotox: inconclusive; NPC1 prom act: inconclusive; Rab9 prom act: inactive; FLuc modulator: inconclusive

Results for CCOC(=O)C1CCN(C(=O)CNC(=O)c2nn(-c3ccc(OC)cc3OC)c(=O)c3ccccc23)CC1 ?
ELG1 genotox: inactive; NPC1 prom act: inactive; Rab9 prom act: inactive; FLuc modulator: 9.5µM

Results for CCOc1ccccc1OCCn1ncc2ccc(OC)c(OC)c2c1=O ?
ELG1 genotox: inactive; NPC1 prom act: inactive; Rab9 prom act: inactive; SMN2 splice up: inactive; FLuc modulator: inactive

Results for COCCCn1c(SCC(=O)NC2CCS(=O)(=O)C2)nnc1-c1ccc(Cl)cc1 (centres undefined) ?
ELG1 genotox: inactive; NPC1 prom act: inactive; Rab9 prom act: inactive; FLuc modulator: inactive
